# Screens deposited in PubChem by National Center for Advancing Translational Sciences (NCATS).
# This is a sample that favours compounds with a hit; in the whole collection about 7% have one here.
# GCN5L2 inh – blocks human GCN5L2 histone acetyltransferase; Q92830; GCN5L2 HAT assay, ThioGlo1 CoA-SH fluorescence; Potency, µM (highest dose often 58.9 µM), inactives show at the highest dose activity change, negative = inhibition, hits mostly inhibitors; 390,000 compounds, 0.21% hits; further: potency means the concentration at half of the fitted maximal effect; on the % scale 0 is the no-effect control and ±100 the full control effect
#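 Preincubate 20nM GCN5L2 with compound 15 min, RT → add 50uM ThioGlo1 + 75uM H3(1-25) + 70uM acetyl-CoA → read fluorescence 0 and 20 min. Primary qHTS; fluorescent artifacts likely.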
# PI5P4Ka inh – PI5P4K alpha (human) kinase inhibition | P48426 | PI5P4Kalpha enzyme, ADP-Glo luminescence, 60 min; hits give low values | max response, % | 330,000 compounds, 1.2% hits; active means max response of -50% or lower; inconclusive means between -30% and -50%; inactive means -30% or higher; further: value at the top dose of about 77 µM; on the % scale 0 is the no-effect control and ±100 the full control effect
#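 Human PI5P4Kalpha with substrate in 0.038 M HEPES pH 7.4, 0.28 mM EGTA, 0.1% CHAPS, 5% DMSO; reaction started with 5 microM ATP (final), 60 min at room temperature. ADP formed read by ADP-Glo luminescence.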
# JMJD2A Tudor – inhibitors of human JMJD2A Tudor domain. O75164. AlphaScreen JMJD2A-Tudor / H3K4me3 peptide binding. Potency, µM (highest dose often 114 µM), inactives show top-dose activity change, negative = inhibition, most hits filed as inhibitors. 390,000 compounds, 4.4% hits; further: potency means the concentration at half of the fitted maximal effect; on the % scale 0 is the no-effect control and ±100 the full control effect; nearly all actives have a fitted effect of over 50% in size
# HP1b binding inh – inhibitors of HP1-beta chromodomain binding to methylated histone tails | 390,000 compounds, 0.56% hits | P83916 | AlphaScreen HP1-beta / biotin-H3K9me3 peptide binding | Potency, µM (top dose mostly 114 µM), for inactives: at the highest dose activity change, negative = inhibition, most hits filed as inhibitors; further: potency means the concentration at half of the fitted maximal effect; nearly all actives have a fitted effect of over 70% in size
#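 HP1-beta protein (50 nM final) preincubated 30 min at room temperature with biotinylated H3(1-18)K9me3 peptide (50 nM) in PBS pH 7.4, 0.01% Tween-20, then compound added for 30 min. AlphaScreen streptavidin donor/nickel chelate acceptor beads (10 ug/mL final), 30 min dark, luminescence read.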
# PLK1 PBD inh – inhibitors of human PLK1 polo-box domain binding; P53350; Plk1 PBD binding of FITC phosphopeptide, fluorescence polarization; Potency, µM, for inactives: max response, negative = inhibition, actives largely listed as inhibitors; 360,000 compounds, 2.8% hits; further: potency means the concentration at half of the fitted maximal effect; series mostly up to about 57 µM; on the % scale 0 is the no-effect control and ±100 the full control effect; nearly all actives have a fitted effect of over 65% in size
# Target sequence (P53350 whole entry, looked up, the tested form may be a part): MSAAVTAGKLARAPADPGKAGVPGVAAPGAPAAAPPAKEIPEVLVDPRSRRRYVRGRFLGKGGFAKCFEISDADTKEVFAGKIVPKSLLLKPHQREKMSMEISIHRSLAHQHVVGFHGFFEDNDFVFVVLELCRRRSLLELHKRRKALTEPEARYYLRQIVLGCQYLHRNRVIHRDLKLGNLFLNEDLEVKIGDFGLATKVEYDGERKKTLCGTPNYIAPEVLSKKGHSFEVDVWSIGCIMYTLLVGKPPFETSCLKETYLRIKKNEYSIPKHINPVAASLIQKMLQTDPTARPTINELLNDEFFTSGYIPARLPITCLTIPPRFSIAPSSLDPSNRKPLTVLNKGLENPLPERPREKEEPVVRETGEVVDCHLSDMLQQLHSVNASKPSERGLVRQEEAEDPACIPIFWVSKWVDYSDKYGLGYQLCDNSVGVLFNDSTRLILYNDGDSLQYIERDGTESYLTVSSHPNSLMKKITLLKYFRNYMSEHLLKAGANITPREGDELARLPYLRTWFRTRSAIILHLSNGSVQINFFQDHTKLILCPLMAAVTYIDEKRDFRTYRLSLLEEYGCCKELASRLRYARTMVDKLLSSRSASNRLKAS
# BAZ2B block – BAZ2B (human) inhibition; AID 504333; Q9UIF8; AlphaScreen BAZ2B-H3K14Ac peptide displacement; Potency, µM (series often up to 114 µM), without a hit: at the highest dose activity change, negative = inhibition, most hits filed as inhibitors; 360,000 compounds, 4.4% hits; further: potency means the concentration at half of the fitted maximal effect; on the % scale 0 is the no-effect control and ±100 the full control effect; nearly all actives have a fitted effect of over 60% in size
#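 AlphaScreen displacement: compounds (up to 110uM) incubated 30 min at room temperature with a preformed 50 nM BAZ2B/50 nM biotinylated H3K14Ac peptide complex in PBS pH 7.4 with Tween-20. Donor and acceptor beads at 10 ug/mL final added, 20 min light-protected before reading.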
# Active calls of the source: *; ? = inconclusive; . = not tested or not shown; [ ] = dose if it differs, or a comment. Unless noted, the call rests on the fitted dose curve; in most records, active means well fitted curve in the direction sought with a large enough effect; inconclusive means small, poorly fitted or top-dose-only effect, or another doubt; inactive means no such curve, though single readings can be large; an effect the other way counts as inactive or inconclusive.
SMILES,GCN5L2 inh,PI5P4Ka inh,JMJD2A Tudor,HP1b binding inh,PLK1 PBD inh,BAZ2B block
CC1(C(=O)Nc2cnc3ccccc3c2)CCN1CCOc1ccccc1 (centres undefined),.,0,.,.,4%,.
COc1ccc2oc(C(=O)NCc3cc(OC)c(OC)cc3OC)c(C)c2c1,-9%,-2,35µM*,?,-13%,?
CCn1c(C(c2ccccc2)c2ccccc2)n[nH]c1=S,-8%,-10,32µM*,-5%,-5%,-7%
O=C(/C=C/c1ccc2ccccc2n1)c1cc(Br)ccc1O,-5%,-4,?,0%,?,56µM*
O=C(NC(=Nc1nc2ccccc2o1)NC(=O)c1ccccc1)c1ccccc1,-2%,3,-18%,12%,-13%,-1%
COc1ccc(N2CCN(Cc3cc(=O)oc4cc(-c5ccccc5)c(O)cc34)CC2)cc1,-15%,7,-24%,9%,-5%,13%
O=C(NC1CCCCC1)Sc1ccc(Cl)cc1,-6%,-1,110%,69%,2.7µM*,57%
NC(N)=Nc1nc2ccccc2o1,-3%,0,13µM*,20%[57 µM],-9%,3%
CCOC(=O)c1cc(S(=O)(=O)Nc2ccc(OC)c(Cl)c2)[nH]n1,-19%,.,-34%,12%[57 µM],.,56µM*
Cc1ccc(-c2nnc(SCc3nc4ccccc4[nH]3)n2Cc2ccco2)cc1,-16%,.,79µM*,6%,-12%,?
O=C(O)C1CCN(C(=O)c2ccc(Cl)cc2)CC1,-2%,0,-9%,30%,-1%,9%
O=C(Nc1ccccc1F)C1CCCN(S(=O)(=O)c2ccccc2)C1 (centres undefined),-5%,?,13µM*,-5%,3.4µM*,-3%
CCCC(=O)N1CCC1(C)C(=O)NS(=O)(=O)c1cccc(F)c1 (centres undefined),.,-1,.,.,-16%,.
COc1cc(Cl)c(C)cc1NC(=O)c1ccc(NS(=O)(=O)c2ccc(F)c(F)c2)cc1,-8%,0,5%,16%,-27%,-20%
COc1ccc(NC(=O)CCNS(=O)(=O)c2ccc3c(c2)CCN3C(=O)C2CC2)cc1Cl,-9%,.,-8%,11%[57 µM],.,0%
COc1ccc(CC2C(=O)OC(C)(C)OC2=O)cc1,-2%,0,35µM*,16%,0%,-8%
COCCCNCCOCCSc1ccc(Cl)cc1,1%,2,1.8µM*,?,-8%,?
c1ccc(C2=Nn3c(nnc3-c3ccco3)SC2)cc1,-9%,-7,-24%,-15%,30µM*,-27%
COc1ccc(C2NCCc3c2[nH]c2ccccc32)cc1CSc1nc2ccccc2s1 (centres undefined),-20%,?,25µM*,?,?,45µM*
O=C(Nc1ccc2c(c1)OCCO2)C(c1ccnc2ccccc12)n1c(=O)c(-c2ccco2)nc2ccccc21 (centres undefined),.,?,.,.,-16%,.
COc1ccc(-c2nc(NCCN(C)C)nc3ccsc23)c(C)c1,.,0,.,.,0%,.
O=C1Nc2ccccc2/C1=C/c1ccccc1Cl,3%,-1,-23%,-2%,1%,-30%
O=C(CSc1ccc(-c2ccccn2)nn1)Nc1nccs1,?,-1,2.5µM*,16%,-1%,-9%
O=C(Nc1ccccc1)c1ccccc1NC(=O)C1CCCCC1,-13%,8,-14%,22%,-21%,-1%
C[C@H](CO)N1C[C@H](C)[C@H](CN(C)C(=O)CCC(F)(F)F)OCc2cnnn2CCCC1=O,.,1,.,.,-6%,.
SMILES,GCN5L2 inh,PI5P4Ka inh,JMJD2A Tudor,HP1b binding inh,PLK1 PBD inh,BAZ2B block
O=[N+]([O-])c1c(NCCO)cc(N2CCC3(CC2)OCCO3)c2nonc12,-3%,0,-15%,13%,-19%,-5%
Cc1cccc(N2CCN(S(=O)(=O)c3ccc(F)c(C(=O)Nc4ccc(C(C)C)cc4)c3)CC2)c1C,-6%,.,-22%,-8%,.,0%
Cc1ccc(NC(=O)c2cccc(NC(=O)/C=C/c3ccco3)c2)cc1C,6%,-64*,-33%,-25%,-9%,-37%
CCOC(=O)CSC1=C(C#N)C(=O)NC2(CCCCC2)S1,?,-52*,45µM*,71µM*,?,13µM*
Cc1ccc2[nH]c3nc(SCCN4CCOCC4)nnc3c2c1,3%,.,-9%,23%,?,1%
CC(=O)N1CCC(C(=O)N2c3ccccc3N=C(c3ccc4c(c3)OCO4)C2C(=O)NCc2ccccc2)CC1 (centres undefined),.,-1,.,.,-8%,.
COc1ccc2[nH]c3c(=O)n(CCCCC(=O)N4CCCC4)c(=S)[nH]c3c2c1,0%,.,3.5µM*,24%,-10%,-2%
CCCCOCc1cc(CN2CCN(c3cccc(Cl)c3)CC2)c(O)c2ncccc12,20µM*,.,4µM*,59%,.,5.6µM*
Cc1ccc(NC2=CC(=O)C(=O)c3ccccc32)cc1,1%,.,?,-29%,-9%,40µM*
CCc1nnc(NS(=O)(=O)c2ccc(NC(=O)c3ccc(S(=O)(=O)N(CC)CC)cc3)cc2)s1,-27%,1,-14%,66%,-22%,2%
CC(=O)c1ccc(S(=O)(=O)Oc2ccc(C(=O)O)cc2Cl)cc1,0%,-14,-10%,29%,-10%,.
CCOC(=O)N1CCN(C(=O)CNC2CCCCCCC2)CC1,-1%,3,32µM*,29%,-4%,50µM*
